Measurements from the supplement of paper PMC8728848.
Only a selection was taken, and the strongest signals are over-represented in it overall.

Assays:
Experiment in all cases: glycan array binding signal (z-score within array); higher = stronger binding
Details in all cases: glycan notation: IUPAC condensed, linker removed
[1] = target: Fuc(a1-2)Gal(b1-3)[Fuc(a1-4)]GlcNAc(b1-2)Man(a1-3)[Fuc(a1-2)Gal(b1-3)[Fuc(a1-4)]GlcNAc(b1-2)Man(a1-3)]Man(b1-4)GlcNAc(b1-4)GlcNAc
Summary of the method: (§1)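 Columns mapping to the same glycan were averaged after glycan names were converted to IUPAC-condensed notation. The data come from 3228 arrays in the Consortium for Functional Glycomics database, limited to those with an available protein sequence. Binding is reported as a within-array Z-score averaged across arrays of one protein sequence and across linkers.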

[2] = target: Fuc(a1-2)Gal(b1-3)[Fuc(a1-4)]GlcNAc(b1-2)Man(a1-3)[Fuc(a1-2)Gal(b1-3)[Fuc(a1-4)]GlcNAc(b1-2)Man(a1-6)]Man(b1-4)GlcNAc(b1-4)[Fuc(a1-6)]GlcNAc(b1-4)[Fuc(a1-6)]GlcNAc
Summary of the method: as §1

[3] = target: Fuc(a1-2)Gal(b1-4)GlcNAc(b1-2)Man(a1-3)[Fuc(a1-2)Gal(b1-4)GlcNAc(b1-2)Man(a1-6)]Man(b1-4)GlcNAc(b1-4)[Fuc(a1-6)]GlcNAc
Summary of the method: as §1

[4] = target: Fuc(a1-2)[Gal(a1-3)]Gal(b1-3)GalNAc
Summary of the method: as §1

[5] = target: Fuc(a1-2)[Gal(a1-3)]Gal(b1-3)GlcNAc(b1-3)GalNAc
Summary of the method: as §1

[6] = target: Fuc(a1-2)[Gal(a1-3)]Gal(b1-4)GlcNAc(b1-2)Man(a1-3)[Fuc(a1-2)[Gal(a1-3)]Gal(b1-4)GlcNAc(b1-2)Man(a1-6)]Man(b1-4)GlcNAc(b1-4)[Fuc(a1-6)]GlcNAc
Summary of the method: as §1

[7] = target: Fuc(a1-2)[Gal(a1-3)]Gal(b1-4)GlcNAc(b1-3)[Fuc(a1-2)[Gal(a1-3)]Gal(b1-4)GlcNAc(b1-6)]GalNAc
Summary of the method: as §1

[8] = target: Fuc(a1-2)[Gal(a1-3)]Gal(b1-4)[Fuc(a1-3)]GlcNAc
Summary of the method: as §1

[9] = target: Fuc(a1-2)[Gal(a1-3)]Gal(b1-4)[Fuc(a1-3)]GlcNAc(b1-3)GalNAc
Summary of the method: as §1

[10] = target: Fuc(a1-2)[GalNAc(a1-3)]Gal(b1-3)GalNAc(b1-3)Gal(a1-4)Gal(b1-4)Glc
Summary of the method: as §1

[11] = target: Fuc(a1-3)[Gal(b1-4)]GlcNAc(b1-2)Man
Summary of the method: as §1

Fuc(a1-4)GlcNAc = target: Fuc(a1-4)GlcNAc
Summary of the method: as §1

[12] = target: Gal(a1-3)Gal(b1-4)[Fuc(a1-3)]GlcNAc
Summary of the method: as §1

[13] = target: Gal(a1-3)Gal(b1-4)[Fuc(a1-3)]GlcNAc(b1-2)Man(a1-3)[Gal(a1-3)Gal(b1-4)[Fuc(a1-3)]GlcNAc(b1-2)Man(a1-6)]Man(b1-4)GlcNAc(b1-4)GlcNAc
Summary of the method: as §1

Gal(a1-3)GalNAc = target: Gal(a1-3)GalNAc
Summary of the method: as §1

[14] = target: Gal(a1-4)Gal(b1-4)GlcNAc(b1-2)Man(a1-3)[Gal(a1-4)Gal(b1-4)GlcNAc(b1-2)Man(a1-6)]Man(b1-4)GlcNAc(b1-4)GlcNAc
Summary of the method: as §1

Gal(a1-6)Glc = target: Gal(a1-6)Glc
Summary of the method: as §1

[15] = target: Gal(b1-3)GalNAc(a1-3)[Fuc(a1-2)]Gal(b1-4)Glc
Summary of the method: as §1

Gal(b1-3)GlcNAc(b1-2)Man = target: Gal(b1-3)GlcNAc(b1-2)Man
Summary of the method: as §1

[16] = target: Gal(b1-3)GlcNAc(b1-2)[Gal(b1-3)GlcNAc(b1-6)]Man(a1-6)[Gal(b1-3)GlcNAc(b1-2)Man(a1-3)]Man(b1-4)GlcNAc(b1-4)GlcNAc
Summary of the method: as §1

Gal(b1-4)Gal = target: Gal(b1-4)Gal
Summary of the method: as §1

[17] = target: Gal(b1-4)GalNAc(b1-3)[Fuc(a1-2)]Gal(b1-4)GlcNAc
Summary of the method: as §1

[18] = target: Gal(b1-4)GlcNAc(b1-2)[Gal(b1-4)GlcNAc(b1-4)]Man(a1-3)[Gal(b1-4)GlcNAc(b1-2)[Gal(b1-4)GlcNAc(b1-6)]Man(a1-6)]Man(b1-4)GlcNAc(b1-4)GlcNAc
Summary of the method: as §1

[19] = target: Gal(b1-4)GlcNAc(b1-3)Gal(b1-4)GlcNAc(b1-3)Gal(b1-4)GlcNAc(b1-2)Man(a1-3)[Gal(b1-4)GlcNAc(b1-3)Gal(b1-4)GlcNAc(b1-3)Gal(b1-4)GlcNAc(b1-2)Man(a1-6)]Man(b1-4)GlcNAc(b1-4)[Fuc(a1-6)]GlcNAc
Summary of the method: as §1

[20] = target: Gal(b1-4)GlcNAc(b1-3)Gal(b1-4)GlcNAc(b1-3)[Gal(b1-4)GlcNAc(b1-3)Gal(b1-4)GlcNAc(b1-6)]GalNAc
Summary of the method: as §1

[21] = target: Gal3S(b1-4)[Fuc(a1-3)]Glc6S
Summary of the method: as §1

Gal3S4S(b1-4)GlcNAc = target: Gal3S4S(b1-4)GlcNAc
Summary of the method: as §1

GalNAc(b1-4)Gal(b1-4)Glc = target: GalNAc(b1-4)Gal(b1-4)Glc
Summary of the method: as §1

GalNAc4S6S(b1-4)GlcNAc = target: GalNAc4S6S(b1-4)GlcNAc
Summary of the method: as §1

[22] = target: Glc(a1-6)Glc(a1-6)Glc(a1-6)Glc
Summary of the method: as §1

Glc(b1-4)Glc = target: Glc(b1-4)Glc
Summary of the method: as §1

[23] = target: GlcNAc(a1-4)Gal(b1-4)GlcNAc
Summary of the method: as §1

[24] = target: GlcNAc(b1-2)Gal(b1-3)GalNAc
Summary of the method: as §1

[25] = target: GlcNAc(b1-2)Man(a1-3)[GlcNAc(b1-2)Man(a1-6)]Man(b1-4)GlcNAc(b1-4)GlcNAc
Summary of the method: as §1

[26] = target: GlcNAc(b1-3)Gal(b1-4)GlcNAc(b1-3)Gal(b1-4)GlcNAc(b1-2)[GlcNAc(b1-3)Gal(b1-4)GlcNAc(b1-3)Gal(b1-4)GlcNAc(b1-6)]Man(a1-6)[GlcNAc(b1-3)Gal(b1-4)GlcNAc(b1-3)Gal(b1-4)GlcNAc(b1-2)Man(a1-3)]Man(b1-4)GlcNAc(b1-4)[Fuc(a1-6)]GlcNAc
Summary of the method: as §1

[27] = target: GlcNAc(b1-3)[GlcNAc(b1-6)]GalNAc
Summary of the method: as §1

[28] = target: Man(a1-2)Man(a1-3)[Man(a1-6)]Man(a1-6)[Man(a1-2)Man(a1-3)]Man(b1-4)GlcNAc(b1-4)GlcNAc
Summary of the method: as §1

MurNAc(b1-4)GlcNAc = target: MurNAc(b1-4)GlcNAc
Summary of the method: as §1

Neu5Ac(a2-3)Gal = target: Neu5Ac(a2-3)Gal
Summary of the method: as §1

[29] = target: Neu5Ac(a2-3)Gal(b1-3)GalNAc(b1-4)[Neu5Ac(a2-8)Neu5Ac(a2-3)]Gal(b1-4)Glc
Summary of the method: as §1

[30] = target: Neu5Ac(a2-3)Gal(b1-3)GlcNAc(b1-2)Man(a1-3)[Neu5Ac(a2-3)Gal(b1-3)GlcNAc(b1-2)Man(a1-6)]Man(b1-4)GlcNAc(b1-4)GlcNAc
Summary of the method: as §1

[31] = target: Neu5Ac(a2-3)Gal(b1-3)GlcNAc(b1-3)GalNAc
Summary of the method: as §1

[32] = target: Neu5Ac(a2-3)Gal(b1-3)[Fuc(a1-4)]GlcNAc(b1-3)Gal(b1-4)[Fuc(a1-3)]GlcNAc
Summary of the method: as §1

Neu5Ac(a2-3)Gal(b1-4)Glc = target: Neu5Ac(a2-3)Gal(b1-4)Glc
Summary of the method: as §1

[33] = target: Neu5Ac(a2-3)Gal(b1-4)GlcNAc(b1-3)Gal(b1-4)GlcNAc(b1-3)[Neu5Ac(a2-3)Gal(b1-4)GlcNAc(b1-3)Gal(b1-4)GlcNAc(b1-6)]GalNAc
Summary of the method: as §1

[34] = target: Neu5Ac(a2-3)Gal(b1-4)[Fuc(a1-3)]GlcNAc(b1-3)Gal(b1-4)[Fuc(a1-3)]GlcNAc(b1-3)Gal(b1-4)[Fuc(a1-3)]GlcNAc
Summary of the method: as §1

[35] = target: Neu5Ac(a2-3)Gal6S(b1-4)GlcNAc
Summary of the method: as §1

[36] = target: Neu5Ac(a2-3)[GalNAc(b1-4)]Gal(b1-4)Glc
Summary of the method: as §1

[37] = target: Neu5Ac(a2-3)[GalNAc(b1-4)]Gal(b1-4)GlcNAc(b1-3)GalNAc
Summary of the method: as §1

[38] = target: Neu5Ac(a2-6)Gal(b1-4)GlcNAc(b1-2)Man(a1-3)Man(b1-4)GlcNAc(b1-4)GlcNAc
Summary of the method: as §1

Neu5Ac(a2-6)GalNAc = target: Neu5Ac(a2-6)GalNAc
Summary of the method: as §1

[39] = target: Neu5Ac(a2-8)Neu5Ac(a2-3)Gal(b1-3)GalNAc(b1-4)[Neu5Ac(a2-8)Neu5Ac(a2-3)]Gal(b1-4)Glc
Summary of the method: as §1

[40] = target: Neu5Gc(a2-3)Gal(b1-3)[Fuc(a1-4)]GlcNAc
Summary of the method: as §1

B1: Siglec-E (Mus musculus), Q91Y57 (protein)
chain: MLLLLLLLLLWGIKGVEGQNPQEVFTLNVERKVVVQEGLCVLVPCNFSYLKKRLTDWTDSDPVHGFWYREGTDRRKDSIVATNNPIRKAVKETRNRFFLLGDPWRNDCSLNIREIRKKDAGLYFFRLERGKTKYNYMWDKMTLVVTALTNTPQILLPETLEAGHPSNLTCSVPWDCGWTAPPIFSWTGTSVSFLSTNTTGSSVLTITPQPQDHGTNLTCQVTLPGTNVSTRMTTRLNVSYAPKNLTVTIYQGADSVSTILKNGSSLPISEGQSLRLICSTDSYPPANLSWSWDNLTLCPSKLSKPGLLELFPVHLKHGGVYTCQAQHALGSQHISLSLSPQSSATLSEMMMGTFVGSGVTALLFLSVCILLLAVRSYRRKPARPAVVAPHPDALKVSVSQNPLVESQADDSSEPLPSILEAAPSSTEEEIHYATLSFHEMKPMNLWGQQDTTTEYSEIKFPQRTAWP
glycan array binding signal (z-score) [1]: 3.48 | glycan array binding signal (z-score) [2]: 0.284 | glycan array binding signal (z-score) [3]: 3.46 | glycan array binding signal (z-score) [4]: 0.178 | glycan array binding signal (z-score) [5]: 5.32 | glycan array binding signal (z-score) [6]: 3.5 | glycan array binding signal (z-score) [7]: 5.58 | glycan array binding signal (z-score) [8]: 0.611 | glycan array binding signal (z-score) [9]: -0.176 | glycan array binding signal (z-score) [10]: -0.363 | glycan array binding signal (z-score) [11]: -0.35 | glycan array binding signal (z-score) (Fuc(a1-4)GlcNAc): 4.01 | glycan array binding signal (z-score) [12]: -0.381 | glycan array binding signal (z-score) [13]: 6.54 | glycan array binding signal (z-score) (Gal(a1-3)GalNAc): -0.309 | glycan array binding signal (z-score) [14]: 4.23 | glycan array binding signal (z-score) (Gal(a1-6)Glc): 0.863 | glycan array binding signal (z-score) [15]: -0.496 | glycan array binding signal (z-score) (Gal(b1-3)GlcNAc(b1-2)Man): -0.592 | glycan array binding signal (z-score) [16]: 1.66 | glycan array binding signal (z-score) (Gal(b1-4)Gal): 3.25 | glycan array binding signal (z-score) [17]: -0.625 | glycan array binding signal (z-score) [18]: -0.667 | glycan array binding signal (z-score) [19]: -0.527 | glycan array binding signal (z-score) [20]: -0.06 | glycan array binding signal (z-score) [21]: 0.707 | glycan array binding signal (z-score) (Gal3S4S(b1-4)GlcNAc): -0.239 | glycan array binding signal (z-score) (GalNAc(b1-4)Gal(b1-4)Glc): 4.05 | glycan array binding signal (z-score) (GalNAc4S6S(b1-4)GlcNAc): -0.147 | glycan array binding signal (z-score) [22]: 1.1 | glycan array binding signal (z-score) (Glc(b1-4)Glc): -0.196 | glycan array binding signal (z-score) [23]: -0.41 | glycan array binding signal (z-score) [24]: -0.364 | glycan array binding signal (z-score) [25]: -0.12 | glycan array binding signal (z-score) [26]: -0.336 | glycan array binding signal (z-score) [27]: -0.05 | glycan array binding signal (z-score) [28]: -0.61 | glycan array binding signal (z-score) (MurNAc(b1-4)GlcNAc): -0.464 | glycan array binding signal (z-score) (Neu5Ac(a2-3)Gal): -0.19 | glycan array binding signal (z-score) [29]: 0.68 | glycan array binding signal (z-score) [30]: 6.41 | glycan array binding signal (z-score) [31]: -0.226 | glycan array binding signal (z-score) [32]: -0.475 | glycan array binding signal (z-score) (Neu5Ac(a2-3)Gal(b1-4)Glc): 3.95 | glycan array binding signal (z-score) [33]: -0.335 | glycan array binding signal (z-score) [34]: -0.568 | glycan array binding signal (z-score) [35]: -0.532 | glycan array binding signal (z-score) [36]: -0.34 | glycan array binding signal (z-score) [37]: -0.355 | glycan array binding signal (z-score) [38]: -0.181 | glycan array binding signal (z-score) (Neu5Ac(a2-6)GalNAc): -0.32 | glycan array binding signal (z-score) [39]: 0.342 | glycan array binding signal (z-score) [40]: 0.48
